This excerpt belongs to a sample that is enriched for hits.
Pf apPOL inh = Pf-apPOL DNA polymerase inhibition; hit rate 0.25% among 210,000; AID 1794808; inhibition, % at 10 µM; Recombinant Pf-apPOL, molecular beacon fluorescence, 1.5 h
mHTT CaM bind = inhibitors of human mutant huntingtin-calmodulin interaction | hit rate 3.6% among 190,000 | P42858 | inhibition, % at 15 µM | AlphaScreen His-mHTT/GST-CaM binding, luminescence;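 also: 0% = both proteins with DMSO and 100% = one protein alone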
Active calls of the source: *; i = inactive; . = no result shown. Rule as the data show it: active = inhibition above about 50%; inactive = the rest.

SMILES	Pf apPOL inh	mHTT CaM bind
Cc1ccccc1N1CCN(CCOc2cccc(Cl)c2)CC1	-5	93*
CCCCC(=O)NC(c1cccs1)c1cc(Cl)c2cccnc2c1O (stereo not drawn)	-4	28
Fc1cccc(CN2CCc3nc(Nc4ccc5c(c4)OCCO5)ncc3C2)c1	-2	45
O=C(Cn1cnc2sc3c(c2c1=O)CCCC3)NCc1ccco1	-3	10
CN1CCC(N2CCN(C(=O)c3cn4ccccc4n3)CC2)CC1	2	2
Cc1ccccc1NC(=O)N1CCC2(CC1)Nc1cc(F)ccc1-n1cccc12	-5	35
CC(C)C1N=C(c2ccc3c(c2)OCO3)CC(c2cc(Cl)ccc2O)N1 (stereo not drawn)	-1	67*
CCN1CCN(CCCNC(=O)C2CCN(c3ccc(N4CCCC4)nn3)CC2)CC1	-4	1
COc1cc(C2Oc3c(OC)cccc3C3CC(c4cccnc4)=NN32)cc(OC)c1OC (stereo not drawn)	-19	35
COc1cccc(NC(=O)/C(C#N)=C/c2cn(Cc3ccc(F)cc3)c3ccccc23)c1	1	10
COc1ccc(Nc2nc(NC(=O)Nc3ccc(Cl)cc3)n[nH]2)cc1	4	.
CSc1nnc2c(n1)OC(c1ccc(Br)s1)N(C(C)=O)c1ccccc1-2 (stereo not drawn)	5	71*
Cc1cc(I)cc2c1NC(c1ccc(F)cc1)C1CC=CC21 (stereo not drawn)	0	54*
O=C1C(=Cc2ccc(Cl)c(Cl)c2)Oc2cc(O)ccc21	-37	1
CCC1CN(C(=O)Nc2ccccc2F)c2ccccc2O1 (stereo not drawn)	1	-31
O=[N+]([O-])c1ccc(CSc2nc3ncccc3[nH]2)cc1	-7	0
COc1ccccc1OCCCC(=O)NC(C)c1ccccc1 (stereo not drawn)	-12	-8
Cc1c(NC(=O)c2ncn[nH]2)cccc1-c1nc2cc(Cl)ccc2o1	8	53*
COc1ccc(-c2csc(Nc3cc(C)ccn3)n2)cc1OC	2	47
O=[N+]([O-])c1c(C(Cl)Cl)nn(-c2ccccc2)c1N1CCCC1	-1	54*
CN(C)CCNC(=O)c1cn2cc(-c3ccc(F)c(Cl)c3)ccc2n1	11	93*
Cn1nc(-c2nc(-c3cccc(F)c3)no2)c2c1CCN(C(=O)C1CCCCC1)C2	-6	-1
CN(C)c1cc(C(=O)NC2CC2)c2cccc(Cl)c2n1	3	13
COc1ccc(C(=O)N2CCC(n3c(-c4ccco4)nc4cccnc43)C2)cc1 (stereo not drawn)	-5	-5
O=C(Nc1nccs1)c1ccc2nc(-c3ccco3)c(-c3ccco3)nc2c1	2	93*
SMILES	Pf apPOL inh	mHTT CaM bind
O=C(c1ccoc1)N1CCCC2(C1)Nc1ccccc1NC2=NC1CCCC1 (stereo not drawn)	4	69*
COc1ccc(CN2COc3ccc4c(c3C2)OC(=Cc2cccc(OC)c2OC)C4=O)cc1OC	-6	-3
OCCNc1nc(NCc2ccc3c(c2)OCO3)nc2c1cnn2-c1ccc(F)cc1	-8	67*
COc1ccc(C2C(C#N)=C(N)Oc3n[nH]c(-c4ccc(OC)c(OC)c4)c32)cc1O (stereo not drawn)	-1	10
O=C(Nc1ccc2c(c1)OCO2)C1CCCN(c2cn[nH]c(=O)c2)C1 (stereo not drawn)	-2	63*
O=C(Nc1c(F)cccc1F)N1CCc2[nH]cnc2C1c1ccccn1 (stereo not drawn)	-8	56*
CSc1ccc(N2CC(c3nnc(NC(=O)c4ccccc4F)o3)CC2=O)cc1 (stereo not drawn)	-2	30
CCOC(=O)N1CCC2(CC1)N=C(c1ccc3c(c1)OCO3)CC(c1ccccc1O)N2 (stereo not drawn)	6	21
CCCOc1nccnc1NC1CCN(C(=O)c2cccs2)CC1	-3	11
CCc1noc(C2CCCCN2Cc2cc(F)ccc2F)n1 (stereo not drawn)	-7	-38
C=CCOc1ccc(/C=C2\SC(=N)N(c3nccs3)C2=O)cc1OCC	-79	74*
CCN1c2cc(C)ccc2-n2cccc2C12CCN(C(=O)NCc1ccco1)CC2	-4	84*
O=C(Cc1ccccc1)Nc1ncc(S(=O)(=O)c2ccc([N+](=O)[O-])cc2)s1	-4	1
O=C(Nc1ccc2c(c1)OCO2)C1CCCN(c2cnn(Cc3ccccc3)c(=O)c2)C1 (stereo not drawn)	-2	69*
CSc1nnc(-c2nn(C)c3c2CN(C(=O)c2ccc(C#N)cc2)CC3)n1C	-4	-2
COCC(C)Nc1ncnc2nc[nH]c12 (stereo not drawn)	3	6
N#CC1=C(N)OC(c2ccccc2)=C(n2cnc([N+](=O)[O-])n2)C1c1ccccc1 (stereo not drawn)	2	75*
N#CC1=C(N)Oc2n[nH]c(-c3ccc(Cl)c(Cl)c3)c2C1c1ccc(O)cc1 (stereo not drawn)	-4	100*
CCc1cccc2c3c([nH]c12)CCC(NC(=O)CC1C=CCC1)C3 (stereo not drawn)	10	57*
S=c1[nH]nc(-c2ccncc2)n1/N=C/C=C/c1ccco1	.	i
O=C(NCCO)C(=O)Nc1cccc(F)c1	-4	-16
Cc1cccnc1NC(=O)Nc1ccc(Cl)c(Cl)c1	0	-13
N#Cc1c(N2C(=O)Nc3ccccc3N2O)sc2c1CCCCC2	-3	0
Cc1cccc(NC(=O)CN2C(=O)C(c3ccccc3)=NC23CCCCC3)c1	-4	-3
O=C1C=CC(=O)C(C2=C3C(=O)N(Cc4ccccc4)CC(=O)N3CCC2)=C1	-8	82*
SMILES	Pf apPOL inh	mHTT CaM bind
c1ccc(C2C3CCc4ccccc4C3=NN2c2ccccc2)cc1 (stereo not drawn)	2	.
CCOc1ccccc1C(=O)N1CCN(Cc2nc3ccccc3[nH]2)CC1	-9	-7
CC1(C)N=c2ccc([N+](=O)[O-])cc2=N1	64*	.
CC(C)Oc1cccc(C(=O)Nc2ccc(-c3nc4ncccc4o3)cc2)c1	-8	1
O=C(c1ccccc1)N1CCC2(CC1)NC(=O)N(Cc1ccc(F)cc1)C2=O	-4	8
CCc1ccc(-n2[nH]c3c(cnc4ccc(C(=O)N5CCCC5)cc43)c2=O)cc1	4	-4
COc1ccc(OCC(=O)Nc2cc(-c3nc4ncccc4o3)ccc2Cl)cc1	-8	3
CC12CC(NC(=O)N1C1CCCCC1)c1cc(Cl)ccc1O2 (stereo not drawn)	-9	-3
c1ccc2c(c1)NC(c1ccncc1)n1c-2nc2ccccc21 (stereo not drawn)	10	-4
